Shown are actives, neighbours in structure and some others; about 2.4% of the full set was active somewhere.
POLI inh = inhibitors of human DNA polymerase iota; Q9UNA4; Pol iota fluorescent replication assay, 10 min; Potency, µM (titrated, usually from 115 µM), inactives show top-dose activity, negative = inhibition, usual class: inhibitors; actives 1% (n = 390,000); AID 588590
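Pol iota at 10 nM preincubated 15 min with compounds at room temperature; reaction started with fluorescent substrate, 50 nM final. Fluorescence read kinetically at 0 and 10 min; buffer-only wells as negative control.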
POLB inh = DNA polymerase beta (human) inhibition. Pol beta primer extension/strand displacement, fluorescence kinetic. P06746. Potency, µM (highest dose often 114 µM), for inactives: at the top dose activity change, negative = inhibition, most hits filed as inhibitors. AID 485314. actives 1.3% (n = 340,000); further: on the % scale 0 is the no-effect control and ±100 the full control effect
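Homogeneous kinetic assay of primer extension and strand displacement by 10 nM Pol beta, preincubated 15 min at room temperature with compound before 50 nM substrate (final) was added. Read at 0 and 10 min; four-parameter Hill fit.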
POLH inh = DNA polymerase eta (human) inhibition | actives 1.2% (n = 390,000) | recombinant Pol eta, fluorescent DNA replication assay | Potency, µM (series often up to 114 µM), for the others: at the top dose activity change, negative = inhibition, actives largely listed as inhibitors | Q9Y253; further: on the % scale 0 is the no-effect control and ±100 the full control effect
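Pol eta at 10 nM preincubated with compounds 15 min at room temperature; reaction started with fluorescent substrate (50 nM final) and read kinetically at 0 and 10 min.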
FEN1 inhibitor = inhibitors of human flap endonuclease 1; P39748; Recombinant FEN1 flap cleavage, fluorescence, 15 min; Potency, µM (series often up to 114 µM), inactives show top-dose activity change, negative = inhibition, actives largely listed as inhibitors; actives 0.35% (n = 390,000); further: on the % scale 0 is the no-effect control and ±100 the full control effect; nearly all actives have a fitted effect of over 65% in size
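Reaction started by adding substrate (50 nM final) to 10 nM enzyme after 15 min room-temperature compound preincubation. Reads at 0 and 15 min, with data normalized and fitted to a four-parameter Hill equation.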
WRN helicase inh = inhibitors of human WRN helicase; AID 651768; actives 0.46% (n = 360,000); WRN helicase unwinding, fluorescent forked duplex, kinetic; Potency, µM (series often up to 114 µM), inactives show top-dose activity change, negative = inhibition, most hits filed as inhibitors; further: on the % scale 0 is the no-effect control and ±100 the full control effect; nearly all actives have a fitted effect of over 55% in size
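Kinetic fluorescence helicase assay: unwinding of a quenched forked DNA duplex (100 nM final) with 2 mM ATP final raises red fluorescence (525/598 nm). Compounds sat 15 min at room temperature with 20 nM WRN beforehand.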
POLK inh = blocks human DNA polymerase kappa activity; Q9UBT6; purified Pol kappa, fluorescent DNA synthesis assay, 10 min; Potency, µM (top dose mostly 107 µM), inactives show top-dose activity, negative = inhibition, usual class: inhibitors; actives 0.53% (n = 400,000); further: on the % scale 0 is the no-effect control and ±100 the full control effect
Target sequence (Q9UBT6 whole entry, looked up): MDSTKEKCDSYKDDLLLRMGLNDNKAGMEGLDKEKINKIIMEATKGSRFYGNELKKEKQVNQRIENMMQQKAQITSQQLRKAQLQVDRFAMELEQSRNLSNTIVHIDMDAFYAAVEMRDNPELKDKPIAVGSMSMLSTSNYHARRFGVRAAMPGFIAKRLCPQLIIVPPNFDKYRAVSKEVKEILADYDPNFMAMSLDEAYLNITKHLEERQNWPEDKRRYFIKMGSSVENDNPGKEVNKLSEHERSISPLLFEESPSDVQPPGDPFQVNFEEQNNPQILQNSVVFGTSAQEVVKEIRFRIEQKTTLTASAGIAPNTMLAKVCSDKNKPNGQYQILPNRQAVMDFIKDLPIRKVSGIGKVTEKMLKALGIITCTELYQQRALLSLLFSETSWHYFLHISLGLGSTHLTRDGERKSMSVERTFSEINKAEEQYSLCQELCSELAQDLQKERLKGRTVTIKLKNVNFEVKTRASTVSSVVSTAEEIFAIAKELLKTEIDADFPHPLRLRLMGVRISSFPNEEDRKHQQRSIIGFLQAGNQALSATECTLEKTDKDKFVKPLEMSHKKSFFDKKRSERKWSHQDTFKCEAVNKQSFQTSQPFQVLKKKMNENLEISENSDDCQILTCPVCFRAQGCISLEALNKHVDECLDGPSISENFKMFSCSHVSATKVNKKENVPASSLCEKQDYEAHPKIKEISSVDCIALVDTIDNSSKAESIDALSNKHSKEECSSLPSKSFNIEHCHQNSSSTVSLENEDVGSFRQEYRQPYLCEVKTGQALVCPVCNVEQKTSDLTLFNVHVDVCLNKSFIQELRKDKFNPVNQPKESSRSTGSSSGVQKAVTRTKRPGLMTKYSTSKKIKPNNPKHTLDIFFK
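First, compounds were pin-transferred onto 10 nM Pol kappa. After 15 min at room temperature, substrate was added to 50 nM final. Fluorescence was then measured kinetically at 0 and 10 min.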
Numbers without * were called inactive; ? = inconclusive; . = no result given; ! = a repeat was not active; [ ] = dose if it differs, or a comment. The call rests on the fitted dose curve; in most records, active means well fitted curve in the direction sought with a large enough effect; inconclusive means small, poorly fitted or top-dose-only effect, or another doubt; inactive means no such curve, though single readings can be large; an effect the other way counts as inactive or inconclusive. Potency means the concentration at half of the fitted maximal effect.

SMILES	POLI inh	POLB inh	POLH inh	FEN1 inhibitor	WRN helicase inh	POLK inh
COc1ccc(-n2nc3c(N4CCCC(C(=O)NCc5ccc(C)cc5)C4)nnc(C)c3c2C)cc1 (stereo not given)	10%	16µM*	?	?	.	-11%[60.1 µM]
COC(=O)c1c(NC(=O)c2ccoc2C)sc2c1CCC2	?	22µM*	?	-8%	-17%	?
C=CCOc1c(Cl)cc(CNc2ccc(N(C)C)cc2)cc1OC	8.9µM*	-24%	-6%	-15%	-9%	-20%
Cc1nc2ccccn2c1C(=O)N/N=C/c1ccc(CNC(=O)C(=O)Nc2ccccc2)o1	89µM*	?	?	-6%	-8%	-20%
Cc1ccc(C(=O)NN2C(=O)c3ccc(S(=O)(=O)c4ccc(C(=O)O)cc4)cc3C2=O)cc1	87%	?	-18%	-1%	-21%	-12%
COc1ccc(C2C=C(c3ccccc3)Nc3nc(NS(=O)(=O)c4ccc(Cl)cc4)nn32)cc1 (stereo not given)	28%	12%	89µM*	-6%	.	1%
Cc1ccc(-n2ncc3c(N(C)Cc4ccccc4)ncnc32)cc1	6%	-1%	-22%	5%	.	-4%[60.1 µM]
CN(C1CCCCC1)S(=O)(=O)c1cc2c3c(c1)CCN3C(=O)CC2	-29%	.	-19%	-3%	-5%	2%
CCOC(=O)c1ccc(NC(=O)C(CC)Sc2nc3ncccc3[nH]2)cc1 (stereo not given)	25%	-1%	-13%	9%	.	-2%
CCCCn1c(SCC(=O)c2ccc(OC)cc2OC)nc2cc(S(N)(=O)=O)ccc21	45µM*	40µM*	25µM*	-11%	?	?
CCn1cc(C(=O)O)c(=O)c2cc(F)c(N3CCN(S(=O)(=O)c4ccc5c(c4)OCCO5)CC3)cc21	2%	1%	34%	6%	1%	10%
O=C(Oc1ccccc1)N1CCC2(CC1)CCN(c1ccccn1)CC2	.	.	.	.	.	-10%[60.1 µM]
CCN(CC)c1cc(Cl)c2nonc2c1N	60%	-11%	-1%	-5%	-10%	-20%
C/C(=N\Nc1ccc(Cl)c(C(=O)O)c1)c1ccc(N2CCOCC2)cc1	?	-8%	28µM*	-4%	-21%	?
CCCCC1=CC2=CC(=O)C(C)(OC(=O)CC)C(=O)C2=CN1C(CO)CO (stereo not given)	?	13%	-14%	11%	-1%	-7%
CCCCCCCCCCC/C=C\C(C)(C)/C=C\CCCC(=O)O	28µM*	32µM*	28µM*	.	.	27µM*!
CSc1ccc(NC(=O)CSc2nc3[nH]c(=O)cc(O)c3s2)cc1	?	.	40µM*	?	?	56µM*
CCC(C)COC(c1ccccc1)(c1ccccc1)C(Oc1nc(C)cc(C)n1)C(=O)O (stereo not given)	79µM*	0%	9%	10%	11%	-16%
CCOC(=O)c1ccc(NC(=O)CC2Nc3cccc4cccc(c34)NC2=O)cc1 (stereo not given)	3.5µM*	-3%	-20%	?	.	14µM*
O=S(=O)(Nc1nc2ccc(S(=O)(=O)N3CCCC3)cc2s1)c1ccc(F)cc1	?	-2%	89µM*	-5%	-2%	-28%
Cc1nc(-c2ccc(Cl)cc2)sc1CCNC(=O)c1ccco1	0%	-9%	-14%	1%	.	-8%[60.1 µM]
Cc1ccc2c(C)c(C(=O)N(Cc3ccc(N(C)C)cc3)Cc3ccco3)oc2c1C	-17%	10%	.	9%	.	-14%
Cc1ccc(C(=O)C2=C(O)C(=O)N(Cc3ccco3)C2c2cccc(Br)c2)o1 (stereo not given)	103%	79µM*	-6%	-14%	-8%	-2%
COc1cccc(NC(=O)CSc2nnc(CNC(=O)c3ccco3)n2C)c1	73%	.	-10%	4%	0%	6%
O=C(CSc1nnnn1-c1ccccc1)NC(=O)NCc1ccco1	20µM*	40µM*	8.9µM*	-7%	-20%[11.6 µM]	?
SMILES	POLI inh	POLB inh	POLH inh	FEN1 inhibitor	WRN helicase inh	POLK inh
Cc1cccc2cc(C#N)c(SCCN3CCCCC3)nc12	?	.	?	50µM*	-10%	-29%
CCOc1ccc(CCNC(=O)c2cn(C)c3ccc(S(=O)(=O)N4CCCCC4)cc3c2=O)cc1OCC	79µM*	?	-13%	-8%	.	-5%
CCn1c(SCc2ccc(F)cc2Cl)nc(=O)c2c(C(=O)OC)cc(C3CC3)nc21	-10%	8%	3%	-23%	.	-6%[60.1 µM]
O=C(Nc1nnc(-c2ccncc2)s1)C1CCCO1 (stereo not given)	-2%	-10%	?	2%	-11%	-2%
Cc1cc(C)cc(NC(=O)CCc2nc3sc4c(c3c(=O)[nH]2)CCCC4)c1	45µM*	.	20µM*	9%	-15%	?
Cc1cc(N/N=C/c2ccc([N+](=O)[O-])o2)nc2ccccc12	-3%	-26%	-9%	-11%	-1%	-28%
O=C(NNC(=O)C1C2CCCCC21)c1coc(=O)c(Br)c1 (stereo not given)	45µM*	?	50µM*	7%	-5%[11.6 µM]	?
Cc1ccc(SCC(=O)NC(=O)NCc2ccco2)cc1C	.	40µM*	.	.	.	.
C/C(N)=C(/C#N)C(=O)CSc1nnnn1-c1ccc(C)cc1	?	-28%	?	-19%	-9%	-32%
COc1ccc(C(=O)NCC(=O)OCc2cc(=O)n3nc(C4CCCCC4)sc3n2)cc1	15%	9%	-13%	19%	.	-3%
CC[n+]1c(/C=C(\C)SC)sc2ccccc21	?	?	-2%	-1%	-6%	-13%
COC(=O)\C(C(C)=O)=C(/C=C/C=C/N(C)C)N(C)C	?	22µM*	14µM*	5%	-20%	?
CC(C)(C)OC(=O)NC(NC(=O)OCC1c2ccccc2-c2ccccc21)C(=O)O (stereo not given)	.	.	.	.	.	-11%[12 µM]
COc1ccc(C(=O)CC(c2ccccc2)C2C(=O)CCCC2=O)cc1 (stereo not given)	?	-19%	79µM*	-19%	-5%[11.6 µM]	-20%
Cc1c(C(=O)OCc2ccccc2)[nH]c2c1C(=O)CC(c1ccco1)C2 (stereo not given)	-93%	11µM*	22µM*	?	50µM*	?
COc1ccc(N2CCN(C(=O)c3ccc4c(c3)N(Cc3ccc(F)cc3)C(=O)c3ccccc3S4=O)CC2)cc1 (stereo not given)	22%	15%	-13%	7%	.	-4%
O=C(CSc1nnc2ccccn12)NC(=O)c1ccccc1Cl	28µM*	.	40µM*	18%	-20%	?
CC1CCN(C(=O)CSc2nc3ncccc3[nH]2)CC1	13%	0%	5%	-7%	4%	-8%
CCCCN(CCCC)CCNC(=O)Cn1nc(CC)n2c(cc3sc(C)cc32)c1=O	25µM*	45%	-10%	-18%	.	-6%
